Source: PubChem BioAssay (National Center for Advancing Translational Sciences (NCATS))
This is a sample that favours compounds with a hit; in the whole collection about 3.1% have one here.
TRb SRC2 PPI: qHTS for Inhibitors of the Interaction of Thyroid Hormone Receptor and Steroid Receptor Coregulator 2; Thyroid hormone receptor beta (Homo sapiens), P10828; TRbeta-SRC2 peptide binding, fluorescence polarization; receptor liganded with 1 µM T3; Potency, µM (top dose mostly 106 µM), for inactives: top-dose activity change, negative = inhibition, actives largely listed as inhibitors; actives 0.065% (n = 280,000); AID 1469, 2008;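 further: plate controls were bound peptide for no effect and peptide without receptor for full effect; nearly all actives have a fitted effect of over 50% in size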
Target sequence (P10828 whole entry, looked up): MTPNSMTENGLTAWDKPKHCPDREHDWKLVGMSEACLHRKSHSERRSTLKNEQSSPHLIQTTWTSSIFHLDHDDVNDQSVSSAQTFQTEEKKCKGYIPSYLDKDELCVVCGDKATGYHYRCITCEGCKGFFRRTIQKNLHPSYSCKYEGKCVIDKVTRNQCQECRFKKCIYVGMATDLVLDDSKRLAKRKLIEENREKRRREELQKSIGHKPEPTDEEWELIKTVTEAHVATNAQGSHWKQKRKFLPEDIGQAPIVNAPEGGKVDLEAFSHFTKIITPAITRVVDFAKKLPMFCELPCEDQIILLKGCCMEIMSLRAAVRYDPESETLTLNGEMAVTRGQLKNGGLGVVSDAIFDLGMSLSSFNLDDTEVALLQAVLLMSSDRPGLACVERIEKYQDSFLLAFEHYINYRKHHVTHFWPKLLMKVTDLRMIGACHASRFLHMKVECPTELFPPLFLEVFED
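TRb LBD 0.6 uM + Texas Red SRC2 peptide 20 nM, 1 uM T3, Tris buffer w/ 5% DMSO; compound pinned, 5 h RT; FP read ex 555/em 632; normalized to unbound and bound controls.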
Tau fibril FP: qHTS for Inhibitors of Tau Fibril Formation, Fluorescence Polarization; K18 P301L tau heparin fibrillization, Alexa594 FP, 6 h; Potency, µM (titrated, usually from 57.7 µM), for the others: at the top dose activity, negative = inhibition, most hits filed as inhibitors; Microtubule-associated protein tau (Homo sapiens), P10636; actives 0.39% (n = 280,000); further: nearly all actives have a fitted effect of over 55% in size
Target sequence (P10636 561-689 P618L limits assumed): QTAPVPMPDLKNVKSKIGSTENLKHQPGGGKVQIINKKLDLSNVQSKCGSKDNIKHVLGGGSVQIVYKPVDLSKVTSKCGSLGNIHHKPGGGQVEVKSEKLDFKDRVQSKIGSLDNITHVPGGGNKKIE
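Human K18 P301L fragment (15 uM unlabeled plus 0.24 uM Alexa 594-labeled) in 100 mM sodium acetate pH 7 with compound, aggregation induced by 20 uM heparin for 6 hr at 37 C. ThT (30 uM) added for 1 hr, then Alexa 594 FP read.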
Tau fluor counter: Counterscreen qHTS for Inhibitors of Tau Fibril Formation, Fluorescence Polarization; tau K18 P301L Alexa594 fluorescence, heparin fibrillization; Potency, µM (highest dose often 57.7 µM), without a hit: at the top dose activity change, negative = decrease; actives 0.93% (n = 280,000); further: nearly all actives have a fitted effect of over 55% in size
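Human K18 P301L tau (15 uM unlabeled plus 0.24 uM Alexa 594-labeled, final) in 100 mM sodium acetate pH 7 was mixed with compound and 20 uM heparin and incubated 6 hr at 37 C.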
Tau fibril ThT: qHTS for Inhibitors of Tau Fibril Formation, Thioflavin T Binding; Potency, µM (doses to about 57.4 µM), for the others: at the highest dose activity, negative = inhibition, hits mostly inhibitors; AID 1460, 2008; Microtubule-associated protein tau (Homo sapiens), P10636; recombinant tau K18 P301L (four-repeat tau fragment), heparin-induced fibrillization, ThT fluorescence; actives 2.1% (n = 270,000); further: nearly all actives have a fitted effect of over 55% in size
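Aggregation was driven by heparin (20 uM final) acting on recombinant tau […] bearing P301L in 100 mM sodium acetate pH 7; fibrils were detected with Thioflavin T.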
TR SRC2 fluor cs: Total Fluorescence Counterscreen for Inhibitors of the Interaction of Thyroid Hormone Receptor and Steroid Receptor Coregulator 2; TRb/SRC2 Texas Red total fluorescence interference; Potency, µM (doses to about 106 µM), without a hit: top-dose fluorescence change, negative = quenching; actives 0.29% (n = 280,000); active means well fitted curve in either direction with a large enough effect; inconclusive means small, poorly fitted or top-dose-only effect
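Human TRb ligand-binding domain at 0.6 uM with 20 nM Texas Red SRC2 peptide in Tris buffer containing 1 uM T3 and 5% DMSO, incubated with compound 5 h at ambient temperature. Total fluorescence (555/632 nm) calculated as parallel + 2 × perpendicular.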
GoLoco inh red: qHTS Assay for Inhibitors of RGS12 GoLoco Motif Activity (Red Fluorophore). Guanine nucleotide-binding protein G(i) subunit alpha-1 (Homo sapiens), P63096. Gai1:RGS12 GoLoco peptide FP, rhodamine, 10 min. Potency, µM (top dose mostly 61.6 µM), for the others: at the highest dose activity, negative = inhibition, actives largely listed as inhibitors. actives 0.44% (n = 230,000). AID 880, 2007; active means well fitted inhibition curve with a large enough effect, not every such curve was filed as active; inactive means no such curve, though single readings can be large or run the other way; further: nearly all actives have a fitted effect of over 30% in size
Active calls of the source: *; [ ] = remark or other dose. Unless noted, the call rests on the fitted dose curve; in most records, active means well fitted curve in the direction sought with a large enough effect; inconclusive means small, poorly fitted or top-dose-only effect, or another doubt; inactive means no such curve, though single readings can be large; an effect the other way counts as inactive or inconclusive. Unless noted, on the % scale 0 is the no-effect control and ±100 the full control effect; potency means the concentration at half of the fitted maximal effect.

What do the screens show for `CCOC(=O)C1=C(C)Nc2sc(C(=O)c3ccc(OC)cc3)c(N)c2C1c1ccc(C(=O)OC)cc1` (stereo not drawn)?
TRb SRC2 PPI: -4%; Tau fibril FP: 7%; Tau fluor counter: 5µM*[quencher]; Tau fibril ThT: 6%; TR SRC2 fluor cs: 7%; GoLoco inh red: 9%

How did CC(C)(C)C1CCC(OC(=O)C[N+]2(C)CCCC2)CC1 (stereo not drawn) do in these assays?
TRb SRC2 PPI: 2%; Tau fibril FP: 5%; Tau fluor counter: -12%; Tau fibril ThT: -8%; TR SRC2 fluor cs: 0%; GoLoco inh red: 7.1µM*

How did N[C@H](C(=O)N[C@@H]1C(=O)N2C(C(=O)O)=C(Cl)CS[C@@H]12)c1ccccc1 do in these assays?
TRb SRC2 PPI: 5%[53 µM]; TR SRC2 fluor cs: -13%[53 µM]; GoLoco inh red: 2%[21.6 µM]

What do the screens show for `Cc1ccccc1Nc1c(-c2ccc(O)cc2)nc2c(C)cccn12`?
TRb SRC2 PPI: 2%; Tau fibril FP: 8%; Tau fluor counter: 25µM*[quencher]; Tau fibril ThT: inconclusive; TR SRC2 fluor cs: -2%

What do the screens show for `Oc1ccc(-c2csc(Nc3ncccn3)n2)c(O)c1`?
TRb SRC2 PPI: 3%; Tau fibril FP: inconclusive; Tau fluor counter: inconclusive; Tau fibril ThT: inconclusive; TR SRC2 fluor cs: -1%; GoLoco inh red: 4%

Results for COc1cc(/C=C2\C(=O)NN(c3ccccc3)C2=O)cc([N+](=O)[O-])c1O ?
TRb SRC2 PPI: 0%; Tau fibril FP: -6%; Tau fluor counter: -30%; Tau fibril ThT: 11µM*; TR SRC2 fluor cs: -3%; GoLoco inh red: -17%

How did O=C1/C(=C\c2cccs2)CCC/C1=C/c1cccs1 do in these assays?
TRb SRC2 PPI: 2%; TR SRC2 fluor cs: 0%

How did C/C(=N\Nc1nnc2c3ccccc3n(C)c2n1)c1ccc(C)o1 do in these assays?
TRb SRC2 PPI: -3%; Tau fibril FP: 5%; Tau fluor counter: -9%; Tau fibril ThT: 14µM*; TR SRC2 fluor cs: -14%; GoLoco inh red: -2%

What do the screens show for `COc1cc(/C=C/C(=O)c2ccc(Cl)s2)cc(OC)c1O`?
TRb SRC2 PPI: -1%; Tau fibril FP: 5%; Tau fluor counter: inconclusive; Tau fibril ThT: 14µM*; TR SRC2 fluor cs: -9%; GoLoco inh red: 51%

How did Cc1csc(-c2cccnc2)n1 do in these assays?
TRb SRC2 PPI: -3%; Tau fibril FP: 1%; Tau fluor counter: 4%; Tau fibril ThT: 2%; TR SRC2 fluor cs: -1%; GoLoco inh red: 7%

How did CCN1CCN(C(=O)Nc2cccc(C(F)(F)F)c2)CC1 do in these assays?
TRb SRC2 PPI: 1%; Tau fibril FP: 6%; Tau fluor counter: -4%; Tau fibril ThT: -12%; TR SRC2 fluor cs: 0%; GoLoco inh red: 4%

How did COc1ccc(C(=O)Oc2ccc(C3NC(=O)c4c(sc5c4CCN(C)C5)N3)cc2OC)cc1 (stereo not drawn) do in these assays?
TRb SRC2 PPI: -7%; Tau fibril FP: inconclusive; Tau fluor counter: -27%; Tau fibril ThT: 4µM*; TR SRC2 fluor cs: inconclusive

How did Cc1ccc(NC(=O)C(=O)Nc2ccc(C)cn2)nc1 do in these assays?
TRb SRC2 PPI: 2%; Tau fibril FP: 3%; Tau fluor counter: -7%; Tau fibril ThT: inconclusive; TR SRC2 fluor cs: -3%; GoLoco inh red: 3%

What do the screens show for `CCOc1ccc(NC(=S)/C(=C(\[O-])c2ccc(C)c([N+](=O)[O-])c2)[n+]2ccccc2)cc1`?
TRb SRC2 PPI: -11%; Tau fibril FP: 10%; Tau fluor counter: -25%; Tau fibril ThT: 25µM*; TR SRC2 fluor cs: 1%; GoLoco inh red: -5%

How did C[C@@H]1C[C@H]2[C@@H]3C[C@H](F)C4=CC(=O)C(Cl)=C[C@]4(C)[C@@]3(F)[C@@H](O)C[C@]2(C)[C@@]1(O)C(=O)CO do in these assays?
TRb SRC2 PPI: -5%; Tau fibril FP: -10%; Tau fluor counter: -13%; Tau fibril ThT: -14%; TR SRC2 fluor cs: 4%; GoLoco inh red: -1%

Results for O=C(Nc1ccccc1[N+](=O)[O-])c1cc2ccccc2nc1Cl ?
TRb SRC2 PPI: -1%; Tau fibril FP: 3%; Tau fluor counter: 3%; Tau fibril ThT: 2%; TR SRC2 fluor cs: -1%; GoLoco inh red: -2%

Results for COc1ccc(C(=O)O)c(O)c1OC ?
TRb SRC2 PPI: 1%; Tau fibril FP: inconclusive; Tau fluor counter: -19%; Tau fibril ThT: -8%; TR SRC2 fluor cs: 0%; GoLoco inh red: 0%

How did Cc1cc(/C=C(/C#N)c2nc3ccccc3[nH]2)c(C)n1-c1cccc([N+](=O)[O-])c1 do in these assays?
TRb SRC2 PPI: -1%; Tau fibril FP: 11%; Tau fluor counter: inconclusive; Tau fibril ThT: inconclusive; TR SRC2 fluor cs: -4%; GoLoco inh red: 3%

Results for COc1ccc(CCNC2=C(Cl)C(=O)N(CCc3ccc(OC)c(OC)c3)C2=O)cc1OC ?
TRb SRC2 PPI: -12%; Tau fibril FP: -5%; Tau fluor counter: 0%; Tau fibril ThT: -7%; TR SRC2 fluor cs: 0%; GoLoco inh red: 1%

How did Oc1ccc(NCc2ccccc2OCc2ccccc2Cl)cc1 do in these assays?
TRb SRC2 PPI: -19%[11.2 µM]; Tau fibril FP: -15%; Tau fluor counter: 16µM*[quencher]; Tau fibril ThT: 28µM*; TR SRC2 fluor cs: inconclusive

How did CN=C(c1ccc([N+](=O)[O-])cc1)N1CCCCC1 do in these assays?
TRb SRC2 PPI: -3%; Tau fibril FP: 2%; Tau fluor counter: 7%; Tau fibril ThT: 5%; TR SRC2 fluor cs: -1%; GoLoco inh red: -3%

Results for Cc1nc(NC(=O)c2ccco2)sc1-c1csc(Nc2ccc(Cl)cc2)n1 ?
TRb SRC2 PPI: -7%; Tau fibril FP: 10%; Tau fluor counter: inconclusive; Tau fibril ThT: 7.1µM*; TR SRC2 fluor cs: 2%; GoLoco inh red: 31%
